For assay [1], the system named is MDA-MB-231. Briefly: cell viability relative to vehicle unstimulated control (fraction); higher = more viable cells. As to conditions: pre-treatment time: 18 h then 24 h IFNg/TNF.
Assay [2] relates to MDA-MB-231. In words: kynurenine production, fold change vs DMSO IFNg/TNF control; higher = more kynurenine produced (less inhibition). As to conditions: pre-treatment time: 18 h then 24 h IFNg/TNF. In outline: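 After trichloroacetic acid and p-dimethylaminobenzaldehyde treatment, supernatants were read at 492 nm, with 0–100 μM standards. These came from MDA-MB-231 cells (7 × 10^4/well, 96-well plates) pre-treated 18 h with natural products in 0.1% DMSO and then exposed 24 h to IFNγ (1 U/ml) and TNF (6.25 ng/ml) at 37°C. Values for kynurenine production are fold changes over same-plate cytokine-stimulated vehicle wells, averaged over duplicate plates in the first screening round.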

± gives the standard deviation of the averaged measurements.
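For cell viability relative to vehicle unstimulated control in this document: viability of the cells left after supernatant collection, read with Deep Blue dye added for 4 h, as absorbance at 570 nm minus 600 nm.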

As to `CC(=O)OC/C=C(\C)CCC=C(C)C` [Geranyl acetate] (compound dose: 10 uM), in the assay on MDA-MB-231 [1], the cell viability was 1.01 ± 0.065. For the same compound, the kynurenine production in the assay with MDA-MB-231 [2] was 0.882 ± 0.039.
As for `CC1CCC(C(C)C)C(O)C1` [(1R,2S,5R)-(-)-menthol] (compound dose: 10 uM), in the assay on MDA-MB-231 [1], the cell viability was 0.935 ± 0.035. Besides, in the assay on MDA-MB-231 [2], the kynurenine production was found to be 0.806 ± 0.069.
Taken in the same sequence, the figures for `C[C@@H]1C(=O)O[C@H]2C[C@@]34O[C@@H]5OC(=O)[C@H](O)[C@@]56[C@H](C(C)(C)C)[C@H](O)C(OC3=O)[C@]64[C@]21O` (stereo partly drawn) [Ginkgolide J] (compound dose: 10 uM) were 0.962 ± 0.014 and 0.875 ± 0.023.
Taken in the same sequence, the figures for `C/C=C1/[C@H](O[C@@H]2O[C@H](CO)[C@@H](O)[C@H](O)[C@H]2O)OC=C(C(=O)OC)[C@H]1CC(=O)OCCc1ccc(O)c(O)c1` [Oleuropein] (compound dose: 10 uM) were 0.978 ± 0.075 and 0.733 ± 0.15.
The matching figures for `C[C@@H]1CC[C@]2(C(=O)O[C@@H]3O[C@H](CO)[C@@H](O)[C@H](O)[C@H]3O)CC[C@]3(C)C(=CC[C@@H]4[C@@]5(C)C[C@@H](O)[C@H](O)C(C)(C)[C@@H]5CC[C@]43C)[C@@H]2[C@]1(C)O` [Rosamultin] (compound dose: 10 uM): 1 ± 0.077 and 1.09 ± 0.26.
In the case of `CC1=CCC2C[C@H]1C2(C)C` [(1R)-α-Pinene] (compound dose: 10 uM), the cell viability in the assay on MDA-MB-231 [1] amounted to 0.932 ± 0.081. Moreover, the kynurenine production with MDA-MB-231 [2] is 0.79 ± 0.12.
Taken in the same sequence, the figures for `C=C(C)[C@@H]1CC=C(C)C(=O)C1` [L(-)-carvone] (compound dose: 10 uM) were 0.965 ± 0.069 and 0.974 ± 0.049.
Taken in the same sequence, the figures for `C/C=C(/C)C(=O)O[C@H]1C(C)=C[C@]23C(=O)[C@@H](C=C4COC(C)(C)O[C@H]4[C@]12O)[C@H]1[C@@H](C[C@H]3C)C1(C)C` [Ingenol-5,20-acetonide-3-O-angelate] (compound dose: 10 uM) were 0.971 ± 0.025 and 0.918 ± 0.23.
The matching figures for `OCC1=C[C@@H](O)[C@@H]2C=CO[C@@H](O[C@@H]3O[C@H](CO)[C@@H](O)[C@H](O)[C@H]3O)[C@H]12` [Aucubin] (compound dose: 10 uM): 1.01 ± 0.02 and 0.87 ± 0.041.
Consider `O=C(O)C1=CO[C@@H](O[C@@H]2O[C@H](CO)[C@@H](O)[C@H](O)[C@H]2O)[C@@H]2C(CO)=CC[C@H]12` [Geniposidic acid] (compound dose: 10 uM), for which the cell viability in the assay on MDA-MB-231 [1] was 1.02 ± 0.015. Also, the kynurenine production with MDA-MB-231 [2] was found to be 0.715 ± 0.065.
The matching figures for `CC1(C)CC[C@]2(CO)CC[C@]3(C)C(=CC[C@@H]4[C@@]5(C)CC[C@H](O)C(C)(C)[C@@H]5CC[C@]43C)[C@@H]2C1` [Erythrodiol] (compound dose: 10 uM): 1.08 ± 0.031 and 0.842 ± 0.14.
The matching figures for `CC(=O)OCC1=CO[C@@H](OC(=O)CC(C)C)[C@H]2C1=C[C@H](OC(=O)CC(C)(C)OC(C)=O)[C@]21CO1` [Acevaltrate] (compound dose: 10 uM): 0.474 ± 0.047 and 0.171 ± 0.011.
Taken in the same sequence, the figures for `CC(C)=C[C@H]1C[C@](C)(O)[C@H]2[C@H]3CC[C@@H]4[C@@]5(C)CC[C@H](O[C@@H]6O[C@H](CO)[C@@H](O)[C@H](O[C@@H]7O[C@H](CO)[C@@H](O)[C@H](O)[C@H]7O)[C@H]6O[C@@H]6O[C@@H](CO)[C@H](O)[C@H]6O)C(C)(C)[C@@H]5CC[C@@]4(C)[C@@]34CO[C@@]2(C4)O1` [Bacoside A3] (compound dose: 10 uM) were 0.944 ± 0.034 and 0.672 ± 0.11.
On to `C=C1C=CC(C(C)C)CC1` (stereo not drawn) [β-Phellandrene] (compound dose: 10 uM), for which the cell viability in the assay on MDA-MB-231 [1] was 0.99 ± 0.038. Also, the kynurenine production in the assay on MDA-MB-231 [2] stood at 0.832 ± 0.18.
The matching figures for `C/C1=C\CC/C(C)=C/C2C(CC/C(C)=C/CC1)C2(C)C` (stereo not drawn) [Casbene] (compound dose: 10 uM): 1.11 ± 0.042 and 0.871 ± 0.056.
The matching figures for `CC(C)=CCC[C@](C)(O[C@@H]1O[C@H](CO)[C@@H](O)[C@H](O)[C@H]1O)[C@H]1CC[C@]2(C)[C@@H]1[C@H](O)C[C@@H]1[C@@]3(C)CC[C@H](O[C@@H]4O[C@H](CO)[C@@H](O)[C@H](O)[C@H]4O[C@@H]4O[C@H](CO)[C@@H](O)[C@H](O)[C@H]4O)C(C)(C)[C@@H]3CC[C@]12C` [Ginsenoside Rd] (compound dose: 10 uM): 1 ± 0.022 and 0.778 ± 0.17.
Taken in the same sequence, the figures for `C[C@@H]1O[C@@H](O[C@H]2[C@H](OC(=O)[C@]34CCC(C)(C)C[C@H]3C3=CC[C@@H]5[C@@]6(C)C[C@H](O)[C@H](O[C@@H]7O[C@H](CO)[C@@H](O)[C@H](O)[C@H]7O)[C@@](C)(CO)[C@@H]6CC[C@@]5(C)[C@]3(C)C[C@H]4O)OC[C@H](O)[C@@H]2O)[C@H](O)[C@H](O)[C@H]1O[C@@H]1OC[C@@H](O)[C@H](O[C@@H]2OC[C@](O)(CO)[C@H]2O)[C@H]1O` [Polygalacin D] (compound dose: 10 uM) were 0.821 ± 0.05 and 0.382 ± 0.056.
For `CC(C)=CCC/C(C)=C/CO` [Geraniol] (compound dose: 10 uM), the cell viability in the assay on MDA-MB-231 [1] stood at 0.998 ± 0.042. In the assay with MDA-MB-231 [2], the kynurenine production is 0.829 ± 0.2.
The matching figures for `C=CC(=C)CCC=C(C)CCC=C(C)C` [(E)-β-Farnesene] (compound dose: 10 uM): 0.977 ± 0.015 and 0.723 ± 0.27.

Source of the values: the supplement of paper PMC13094657.
